Source: PubChem
Pf growth 96h = inhibits malaria parasite growth, 96 h. P. falciparum luciferase reporter growth, 96 h. Potency, µM (series often up to 28.7 µM), for inactives: top-dose activity change, negative = inhibition, most hits filed as inhibitors. 6.9% of 320,000 active. AID 504834; note: % is set by controls: 0 for no effect and ±100 for the full control effect
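Erythrocytes infected with luciferase-expressing P. falciparum were dispensed at 2% hematocrit and 0.05% parasitemia (final), then incubated with compounds 96 hours at 37 C in 5% CO2. Luminescence after detection reagent addition reported growth.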
HCV inh = blocks hepatitis C virus. Huh7.5.1 HCVcc-Cre infection, luciferase reporter, 44 h. Potency, µM (series often up to 41.8 µM), for the others: at the highest dose activity change, negative = inhibition, usual class: inhibitors. 3.4% of 340,000 active; note: % is set by controls: 0 for no effect and ±100 for the full control effect
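A cell-based infection assay in which seeded cells (1,000 per well) receive test compound after 4 h, are inoculated with HCVcc-Cre at approximately 0.5 moi, and are incubated 44 h before luminescence detection.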
NS1 inh = inhibitors of influenza NS1 protein function; Potency, µM (top dose mostly 46.1 µM), inactives show at the highest dose activity, positive = more growth; 0.4% of 270,000 active; calls by dose curve; note: actives are rising curves; nearly all actives have a fitted effect of over 50% in size
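Compounds were scored for reversing the slow growth caused by influenza A NS1 in S. cerevisiae, measured by optical density at 600 nm. Assay medium contained 2% galactose at pH 6.0; NS1-free yeast of the same strain were the positive control.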
Pf growth 48h = P. falciparum growth inhibition at 48 hours (one generation) | P. falciparum luciferase growth in erythrocytes, 48 h | Potency, µM (series often up to 28.7 µM), without a hit: top-dose activity change, negative = inhibition, usual class: inhibitors | 5.9% of 310,000 active | AID 504832; note: % is set by controls: 0 for no effect and ±100 for the full control effect
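Luciferase-expressing parasites in RBCs, 2% Hct / 0.1% parasitemia final; RPMI 1640 + 0.5% Albumax; 37 C, 5% CO2, one generation; luminescence read-out, lower signal = inhibition.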
Vaccinia mCherry = inhibitors of vaccinia virus infection (mCherry reporter signal). 0.63% of 310,000 active. AID 720579. Potency, µM (series often up to 36.5 µM), inactives show at the top dose activity change, negative = inhibition, usual class: inhibitors. Vaccinia virus mCherry reporter infection, fluorescence; calls by dose curve; tested in A549 cells; note: % is set by controls: 0 for no effect and ±100 for the full control effect; nearly all actives have a fitted effect of over 35% in size
VACV Venus inh = vaccinia inhibition (Venus reporter) | Vaccinia virus Venus reporter expression, fluorescence | Potency, µM (titrated, usually from 36.5 µM), without a hit: at the highest dose activity change, negative = inhibition, usual class: inhibitors | 0.46% of 330,000 active | AID 720580; calls by dose curve; tested in A549 cells; note: % is set by controls: 0 for no effect and ±100 for the full control effect; nearly all actives have a fitted effect of over 30% in size
* hit, by the source's call; i = inactive; ? = inconclusive; nt = no result given; [ ] = another dose, or the depositor's remark. In the library only some 11% were active in any assay of this set; here they are far more common. Unless noted, calls come from the whole dose curve; as a rule, active = well fitted inhibition curve with a large enough effect; inconclusive = small, poorly fitted or top-dose-only effect, or another doubt; inactive = no such curve, though single readings can be large or run the other way. Potency is the fitted concentration of half-maximal effect.

SMILES | Pf growth 96h | HCV inh | NS1 inh | Pf growth 48h | Vaccinia mCherry | VACV Venus inh
COC(=O)c1[nH]c2ccccc2c1NC(=O)CN1CCN(C/C=C/c2ccccc2)CC1 | 85.6% | 11.2µM* | -1.0% | nt | -26.0% | ?
O=S(=O)(NCc1ccncc1)c1ccccc1 | -88.0% | ? | 0.9% | nt | nt | nt
Cc1cn([C@H]2C[C@H](O)[C@@H](CNS(=O)(=O)c3ccc(NS(=O)(=O)N(C)C)cc3)O2)c(=O)[nH]c1=O | nt | nt | nt | nt | -1.8% | 5.1%
CC(=O)c1cccc(NS(=O)(=O)c2cc3c(cc2C)NC(=O)CO3)c1 | 14.7µM* | -16.1% | 5.3% | 17.5% | -8.3% | -3.0%
CCN(CC)S(=O)(=O)c1cccc(C(=O)OCC(=O)Nc2ccccc2OC(F)F)c1 | nt | 0.9% | -7.0% | -7.1% | nt | nt
COc1ccc2c(c1)CCc1sc(NC(=O)c3ccc(C)cc3)nc1-2 | 6.57µM* | -14.4% | 8.9% | ? | nt | -7.7%
COc1ccc(CNn2c(-c3cccc(C)c3)nc3ccccc3c2=O)cc1OC | 11.7µM* | ? | -8.7% | nt | -12.8% | -7.9%
Cc1ccc(S(=O)(=O)N2CC3CCC2C3)cc1 (stereo not drawn) | -10.5% | 13.2% | -6.7% | 48.3% | nt | -4.7%
CC(CCc1ccccc1)NC(=O)/C=C/c1ccc(Cl)cc1 (stereo not drawn) | ? | -5.2% | -4.2% | 7.9% | -16.4% | -6.0%
CCNS(=O)(=O)c1ccc(CCC(=O)O)cc1 | 32.6% | 10µM* | nt | 11.6% | i | -7.6%
Cc1ccccc1OCCCCn1c(CO)nc2ccccc21 | ? | 11.2µM* | nt | ? | i | -13.4%
C=CCn1c(SCC(=O)NCCCC)nc2scc(-c3ccco3)c2c1=O | ? | -26.1% | 16.6% | 13.1µM* | -5.6% | -13.2%
COc1cc(OC)c(C(=O)O/N=C(\N)c2cccc(C)c2)cc1OC | -8.2% | ? | -3.3% | ? | -10.7% | -23.3%
COc1cc(CCN2C(=O)c3cccc4cccc(c34)C2=O)c(S(=O)(=O)NCCO)cc1OC | ? | -4.9% | 2.4% | ? | -10.3% | -7.6%
CCN(Cc1ccccc1)C(=O)CSc1nc(C)cc(C)c1C#N | 10.4µM* | 10µM* | -61.4% | ? | i | -8.3%
CC(NC(C)c1ccccc1Cl)C(=O)Nc1cccc(S(=O)(=O)N2CCCCC2)c1 (stereo not drawn) | 13.1µM* | ? | nt | 10.4µM* | nt | nt
Cc1nn(CCCC(=O)Nc2cc(Oc3ccccc3)cc([N+](=O)[O-])c2)c(C)c1[N+](=O)[O-] | 52.7% | ? | 19.8% | -13.2% | ? | ?
CCCNC(=O)c1ccccc1NC(=O)c1ccc(CSc2ccccc2)cc1 | ? | ? | -33.2% | 13.1µM* | nt | -29.8%
Cc1nc(-c2ccc(S(=O)(=O)Nc3ccc(Cl)c(C(F)(F)F)c3)cc2)co1 | nt | nt | nt | nt | -12.4% | -12.8%
COc1cc2c(cc1NC(=O)CN1C(=O)NC3(CCc4ccccc43)C1=O)oc1ccccc12 (stereo not drawn) | ? | ? | ? | nt | 10µM* | ?
CCOc1cccc(-c2c(C(=O)N/N=C/c3ccc(Br)cc3)nnn2-c2nonc2N)c1 | 2.62µM* | ? | 2.1% | ? | nt | nt
Cn1c(=O)c2c(nc(N3CCOCC3)n2CCSc2ncccn2)n(C)c1=O | 0.0% | 18.5% | 4.4% | -4.3% | -19.7% | -8.5%
Cc1nn(-c2ccccc2)c(C)c1C(=O)OCC(=O)NC12CC3CC(CC(C3)C1)C2 | 10.4µM* | -20.5% | 3.6% | ? | nt | nt
COc1ccc([C@@H]2[C@@H]3C(=O)N(C(C)(C)C)C(=O)[C@@H]3[C@]3(Cc4ccccc4)C(=O)N(c4ccc(C(F)(F)F)cc4)C(=O)N23)cc1 | 5.86µM* | 17.3% | 26.9% | ? | i | -14.6%
CCCc1nc(SCc2ccccn2)c2c(=O)n(C)c(=O)n(C)c2n1 | -13.6% | 10µM* | -84.4% | nt | -2.6% | -19.2%
